From PubChem BioAssay
Chlamy TAG = increases triacylglycerol in Chlamydomonas reinhardtii; actives 0.84% (n = 44,000); Chlamydomonas reinhardtii TAG, Nile Red fluorescence, 72 h; calls only at 10 µM (by protocol); call rule not given here;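 further: hits raise Nile Red signal meaning more stored TAG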
Numbers without * were called inactive. The entries come from a sample that favours hits as a whole.

Screening COc1ccccc1N1CCN(C2CCN(Cc3ccc(Br)cc3)CC2)CC1 returned Chlamy TAG inactive.
O=C(Cc1cccs1)N1CCCCCC1 was read as Chlamy TAG inactive.
c1cc2c(cc1CN1CCOCC1)OCO2 was read as Chlamy TAG inactive.
COc1ccc(CNCc2ccc(C)cc2C)cc1 was read as Chlamy TAG inactive.
For CN(C)CCCOc1ccccc1Br the results were Chlamy TAG inactive.
Screening CC(C)(C)c1ccc(OCC(=O)Nc2ccc(S(=O)(=O)N3CCOCC3)cc2)cc1 returned Chlamy TAG inactive.
Screening Cc1cccc(-c2noc(COc3ccc(Br)cc3)n2)c1 returned Chlamy TAG active.
Screening COc1nccnc1NS(=O)(=O)c1ccc(NC(=O)CCc2ccccc2)cc1 returned Chlamy TAG inactive.
Screening O=C(Nc1cccc(Cl)c1)Nc1ccc(F)c(Cl)c1 returned Chlamy TAG inactive.
`N#C/C(=C\c1ccco1)c1nc(-c2ccc(F)cc2)cs1` gave Chlamy TAG inactive.
`O=C(c1ccc([N+](=O)[O-])cc1)N1CCN(CC2CC3C=CC2C3)CC1` (stereo not drawn) gave Chlamy TAG active.
CC(C)C(NS(=O)(=O)c1cccs1)C(C)C was read as Chlamy TAG active.
Screening CC(CCc1ccc(O)cc1)NC1C2CC3CC(C2)CC1C3 (stereo not drawn) returned Chlamy TAG active.
For COc1cc2c(cc1OC)CN(Cc1ccc([N+](=O)[O-])cc1)CC2 the results were Chlamy TAG inactive.
`O=S(=O)(c1ccc(F)cc1)c1ccc(F)cc1` gave Chlamy TAG inactive.
`NC(=O)C1CCN(C2CC(=O)N(c3ccc(F)cc3)C2=O)CC1` (stereo not drawn) gave Chlamy TAG inactive.
For Oc1ccc(Br)cc1CN1CCN(C2CC3CCC2C3)CC1 (stereo not drawn) the results were Chlamy TAG inactive.
For O=[N+]([O-])c1ccccc1CN1CCC(N2CCCCC2)CC1 the results were Chlamy TAG inactive.
`CCOc1ccc(NC(=O)c2ccc(S(=O)(=O)N3CCCCC3)cc2)c([N+](=O)[O-])c1` gave Chlamy TAG inactive.
For COc1cccc(N2CCN(C3CCC(C)C3)CC2)c1 (stereo not drawn) the results were Chlamy TAG inactive.
For O=C(CSc1nc2ccc([N+](=O)[O-])cc2[nH]1)Nc1ccc(F)c(F)c1 the results were Chlamy TAG inactive.
Screening Cc1sc2ncn(-n3c(C)ccc3C)c(=O)c2c1-c1ccccc1 returned Chlamy TAG inactive.
Screening COc1ccc(C(=O)Nc2sc3c(c2C(N)=O)CCC(C)C3)c(OC)c1 (stereo not drawn) returned Chlamy TAG active.
`CCc1ccc(OCC(=O)Nc2cc(C)c(Cl)cc2OC)cc1` gave Chlamy TAG inactive.
Screening COc1ccc(C(=O)NCCN(C)C)c(OC)c1 returned Chlamy TAG inactive.
Screening COc1ccc(NC(=O)CSc2nnc(NC(=O)CCc3ccccc3)s2)cc1 returned Chlamy TAG inactive.
`O=C(Nc1ccc([N+](=O)[O-])cc1)c1ccccc1Cl` gave Chlamy TAG active.
Screening c1coc(CN2CCN(C3CC4CCC3C4)CC2)c1 (stereo not drawn) returned Chlamy TAG inactive.
For Fc1ccccc1-c1nnc(-c2ccccc2Cl)o1 the results were Chlamy TAG inactive.
CCN(CC)c1cc(N2CCN(C(=O)c3ccccc3F)CC2)c([N+](=O)[O-])cc1F was read as Chlamy TAG inactive.
For COc1cc(CN2CCN(c3cccc(Cl)c3)CC2)cc(OC)c1O the results were Chlamy TAG inactive.
COc1ccccc1C(=O)N1CCN(C(=O)C(c2ccccc2)c2ccccc2)CC1 was read as Chlamy TAG active.
Screening NS(=O)(=O)c1ccc(NC(=O)c2ccccc2[N+](=O)[O-])cc1 returned Chlamy TAG inactive.
`CC(C)NS(=O)(=O)c1ccc([N+](=O)[O-])cc1` gave Chlamy TAG inactive.
CC1CCN(S(=O)(=O)c2ccc(NC(=O)c3cccc([N+](=O)[O-])c3)cc2)CC1 was read as Chlamy TAG active.
CCC(=O)c1ccc(N2CCN(C(C)=O)CC2)c(F)c1 was read as Chlamy TAG inactive.
Screening Cc1ccc(OCCCN2CCCCC2)c(C)c1 returned Chlamy TAG inactive.
`COc1cc([N+](=O)[O-])ccc1NC(=O)c1c(F)c(F)c(F)c(F)c1F` gave Chlamy TAG active.
COc1ccccc1CNC1CCCC1 was read as Chlamy TAG inactive.
Screening C=CCc1cc(C)ccc1OCCCCN1CCOCC1 returned Chlamy TAG inactive.
`COc1ccc(NC(=O)Nc2ccc(C)cc2)cc1` gave Chlamy TAG inactive.
Screening O=C1CC(N2CCC(C(O)(c3ccccc3)c3ccccc3)CC2)C(=O)N1c1ccc(F)cc1 (stereo not drawn) returned Chlamy TAG active.
Clc1ccc(CN2CCC(N3CCCCCC3)CC2)cc1 was read as Chlamy TAG inactive.
Screening CC(=O)N1CCN(C2CCC(C)CC2)CC1 (stereo not drawn) returned Chlamy TAG inactive.
For CCN1CCN(C2CCC(C)CC2)CC1 (stereo not drawn) the results were Chlamy TAG active.
For CC(=O)C1=C(C)NC(SCC(=O)c2cccc(Br)c2)=C(C#N)C1c1ccccc1 (stereo not drawn) the results were Chlamy TAG inactive.
`Cc1ccc(C(=O)N2CCC(C(=O)O)CC2)cc1` gave Chlamy TAG inactive.
O=C(Nc1ccc(Br)cc1)c1ccccc1Cl was read as Chlamy TAG active.
COc1ccc(NC2=C(N(C)C)C(=O)c3ccccc3C2=O)cc1 was read as Chlamy TAG inactive.
Screening N#C/C(=C/c1ccc([N+](=O)[O-])o1)c1nc2ccccc2[nH]1 returned Chlamy TAG inactive.
Screening Cc1c(C(=O)Nc2ccc(N3CCN(C(=O)c4ccccc4)CC3)cc2)cccc1[N+](=O)[O-] returned Chlamy TAG inactive.
For CCOc1ccccc1OCCCOc1ccc(C)cc1[N+](=O)[O-] the results were Chlamy TAG inactive.
For C=C(C)CN(CC)C(=O)C1CCN(CC2CC=CCC2)CC1 (stereo not drawn) the results were Chlamy TAG active.
For O=C(CSc1nnnn1-c1ccc(Cl)cc1)Nc1ccc(Cl)cc1Cl the results were Chlamy TAG inactive.
CC(CC(=O)Nc1ccccc1F)c1ccccc1 (stereo not drawn) was read as Chlamy TAG inactive.
`Brc1ccc(OCCCn2ccnc2)cc1` gave Chlamy TAG inactive.
For CCOc1ccc(C(=O)Nc2ccc(C)c([N+](=O)[O-])c2)cc1 the results were Chlamy TAG inactive.
COc1ccc(/C=C(\C#N)c2nc(-c3cccc([N+](=O)[O-])c3)cs2)cc1O was read as Chlamy TAG inactive.
Screening Cc1cc(Cl)c(OCCn2ccnc2)c(Br)c1 returned Chlamy TAG active.
Screening Fc1ccc(C2=CSC3=NCCN23)cc1 returned Chlamy TAG inactive.
O=C(NCc1ccc2c(c1)OCO2)C(=O)Nc1ccc2c(c1)OCO2 was read as Chlamy TAG inactive.
Cc1ccc(C(=O)Nc2ccccc2C(=O)NC(C)C)cc1[N+](=O)[O-] was read as Chlamy TAG active.
Screening Ic1ccc(OCCCN2CCOCC2)cc1 returned Chlamy TAG inactive.
CN1CCC(N(C)Cc2ccc([N+](=O)[O-])cc2)CC1 was read as Chlamy TAG inactive.
`Cc1ccc(NC2CC(=O)N(c3ccc(Cl)cc3)C2=O)cc1` (stereo not drawn) gave Chlamy TAG inactive.
`Cc1cc(=O)[nH]c(NCc2ccccc2)n1` gave Chlamy TAG inactive.
Screening C=CCn1c(SCC(=O)O)nnc1-c1ccc(OC)cc1 returned Chlamy TAG inactive.
CC(NCC(O)COc1ccc(Br)cc1)c1ccccc1 (stereo not drawn) was read as Chlamy TAG inactive.
